Assay [1] has as its target Retinoic acid receptor alpha (Homo sapiens) (UniProt P10276). In words: ATG_DR5_RAR_CIS: Attagene CIS-FACTORIAL HepG2 Assay for human Retinoic Acid Receptor Alpha (RARE), DR5 submotif (AID 2282934; active = hit-call score of the fitted dose curve at least 0.9, where 1 is the maximum; inactive = score below 0.9;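 as to AC50: reporter responds to endogenous RAR alpha beta and gamma in HepG2 not RARA alone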). The settings on record: HepG2 Attagene cis-factorial RARE DR5 reporter, mRNA; actives raise or lower the signal. The method, boiled down: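 After 24 h of chemical exposure, transiently transfected HepG2 cells were lysed for total RNA; the DR5-regulated reporter transcript was quantified via RT-PCR and capillary electrophoresis, with activity fitted bidirectionally against DMSO.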

The target in assay [2] is Oxysterols receptor LXR-alpha (Homo sapiens) (UniProt Q13133). In words: ATG_LXRa_TRANS: Attagene TRANS-FACTORIAL HepG2 Assay for human Liver X Receptor alpha (LXRa) (AID 2282980). The following applies: HepG2 Attagene TRANS reporter, LXRa transactivation. The method, boiled down:
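HepG2 cells transiently transfected with GAL4-UAS reporter units for chimeric NR-Gal4 proteins, exposed to chemicals for 24 h. Reporter mRNA quantified by RT-PCR and capillary electrophoresis; gain of signal fitted relative to DMSO.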

For assay [3], the target named is human RAR-related Orphan Receptor beta (RORb), RORB (gene 6096) (UniProt Q92753). The experiment in a line: ATG_RORb_TRANS: Attagene TRANS-FACTORIAL HepG2 Assay for human RAR-related Orphan Receptor beta (RORb) (AID 2283010). The method, boiled down:
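HepG2 cells transiently transfected with GAL4-UAS reporter units expressing chimeric NR-Gal4 protein; reporter mRNA measured 24 h after dosing by RT-PCR, 6-FAM labelling and capillary electrophoresis. Gain-of-signal fitted relative to DMSO baseline.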

The nature of assay [4]: TOX21_p53_BLA_p4_viability: Viability Assessment in the Tox21 HCT-116 p53 Agonism Beta-lactamase Assay, Phase 4 (AID 2283597).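 Also: hits lower the luminescence signal meaning cytotoxicity.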 The method, boiled down: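 HCT-116 p53-bla cells, 4000/well, dosed after 5 h attachment and incubated 16 h at 37 °C, 5% CO2. Viability from CellTiter-Glo ATP luminescence after 30 min at room temperature, taken after the beta-lactamase read; loss of signal indicates cytotoxicity.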

Assay [5] is described as follows: CCTE_Harrill_HTTr_Viability_MCF7: CCTE's 6-hour Cell Viability Assessment for the High-Throughput Transcriptomics (HTTr) Platform, in MCF-7 cells cultured in DMEM + 10% fetal bovine serum, Harrill Lab (AID 2284010; active = hit-call score of the fitted dose curve at least 0.9, where 1 is the maximum; inactive = score below 0.9). Summed up: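 MCF-7 cells in DMEM + 10% FBS, 384-well, exposed 6 h to an eight-point dilution series. Membrane integrity scored by high-content imaging of propidium iodide exclusion; bidirectional fit versus DMSO.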

Assay [6] can be described thus: CCTE_Harrill_HTTr_Apoptosis_MCF7: CCTE's 6-hour Apoptosis Assessment for the High-Throughput Transcriptomics (HTTr) Platform, in MCF-7 cells cultured in DMEM + 10% fetal bovine serum, Harrill Lab (AID 2284011; active = hit-call score of the fitted dose curve at least 0.9, where 1 is the maximum; inactive = score below 0.9). Summed up:
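MCF-7 cells in DMEM + 10% FBS exposed 6 h to chemicals over an eight-point dilution series. Caspase-3/7 activation imaged by high-content CellEvent Green staining; fitted bidirectionally versus DMSO.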

A short description of assay [7]: ATG_GAL4_TRANS: Attagene TRANS-FACTORIAL HepG2 Assay for GAL4 (Internal Marker) (AID 2282976). The settings on record: HepG2 Attagene TRANS GAL4 internal marker reporter. The method, boiled down:
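Background-control readout: GAL4-UAS reporter transcript in transiently transfected HepG2 cells after 24 h compound exposure. Measured by RT-PCR, 6-FAM primer extension, HpaI digest and capillary electrophoresis; gain-of-signal fit versus DMSO.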

Assay [8] addresses Estrogen-related receptor gamma (Homo sapiens) (UniProt P62508). The experiment in a line: ATG_ERRg_TRANS: Attagene TRANS-FACTORIAL HepG2 Assay for human Estrogen-Related Receptor gamma (ERRg) (AID 2282977).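 Also: hits increase reporter signal over DMSO so potencies reflect activators.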 The following applies: HepG2 Attagene TRANS reporter, ERRg transactivation. Summed up: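 HepG2 cells transiently transfected with multiplexed GAL4-UAS reporter units driven by chimeric NR-Gal4 proteins; 24 h exposure. Reporter mRNA quantified by RT-PCR, fluorescent labelling, HpaI digestion and capillary electrophoresis; gain of signal vs DMSO.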

In assay [9] the target is Oxysterols receptor LXR-beta (Homo sapiens) (UniProt P55055). The experiment in a line: ATG_LXRb_TRANS: Attagene TRANS-FACTORIAL HepG2 Assay for human Liver X Receptor beta (LXRb) (AID 2282981). The following applies: HepG2 Attagene TRANS GAL4-LXRb reporter, mRNA. The method, boiled down:
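HepG2 cells transiently transfected with GAL4-UAS reporter units for chimeric NR-Gal4 proteins, dosed for 24 h. Reporter transcripts measured by RT-PCR and capillary electrophoresis; gain-of-signal fitting relative to DMSO.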

Assay [10] can be described thus: ATG_M_32_TRANS: Attagene TRANS-FACTORIAL HepG2 Assay for M32 Transcription Factor (Internal Marker) (AID 2282984). The following applies: HepG2 Attagene TRANS M32 internal marker reporter. The method, boiled down:
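HepG2 cells transiently transfected with GAL4-UAS reporter units, dosed for 24 hours. Reporter mRNA quantified by RT-PCR, 6-FAM labelling, HpaI digestion and capillary electrophoresis; internal-marker signal fitted upward relative to DMSO.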

In assay [11] the target is human Peroxisome Proliferator-activated Receptor delta (PPARd), PPARD (gene 5467) (UniProt Q03181). In words: ATG_PPARd_TRANS: Attagene TRANS-FACTORIAL HepG2 Assay for human Peroxisome Proliferator-activated Receptor delta (PPARd) (AID 2283002). The method, boiled down:
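Fluorescence from capillary electrophoresis of labelled RT-PCR reporter fragments gives the signal; DMSO sets baseline. Cells: HepG2 transiently carrying GAL4-UAS reporter units plus chimeric nuclear receptor-Gal4 proteins, exposed to chemicals for 24 h.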

The target in assay [12] is human Thyroid Receptor alpha (THRa1), THRA (gene 7067) (UniProt P10827). In words: ATG_THRa1_TRANS: Attagene TRANS-FACTORIAL HepG2 Assay for human Thyroid Receptor alpha (THRa1) (AID 2283014). The method, boiled down:
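HepG2 cells transiently transfected with chimeric NR-Gal4 and GAL4-UAS reporter units, dosed 24 h. Reporter mRNA quantified by RT-PCR, fluorescent labeling, HpaI digestion and capillary electrophoresis; gain-of-signal fit versus DMSO.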

For assay [13], the target named is Nuclear receptor subfamily 1 group I member 3 (Homo sapiens) (UniProt Q14994). The experiment in a line: ATG_CAR_TRANS: Attagene TRANS-FACTORIAL HepG2 Assay for human Constitutive Androstane Receptor (CAR) (AID 2282969).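 Also: activators raise reporter mRNA above DMSO so AC50 marks induction.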 The following applies: HepG2 Attagene TRANS-FACTORIAL CAR reporter. The method, boiled down:
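HepG2 cells transiently transfected with GAL4-UAS reporter units; TRANS format reads activity of exogenous chimeric NR-Gal4 protein. After 24 h dosing, reporter mRNA quantified by RT-PCR, 6-FAM labelling and capillary electrophoresis; gain of signal fitted against DMSO.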

A short description of assay [14]: ATG_M_19_TRANS: Attagene TRANS-FACTORIAL HepG2 Assay for M19 Transcription Factor (Internal Marker) (AID 2282974). The settings on record: HepG2 Attagene TRANS-FACTORIAL M19 internal marker reporter. Summed up:
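Cells: human HepG2, transiently transfected with multiplexed reporter transcription units. Exposure: 24 h. Detection: RT-PCR of reporter mRNA with capillary electrophoresis. Analysis: gain-of-signal vs DMSO.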

Assay [15] has as its target Nuclear receptor subfamily 4 group A member 2 (Homo sapiens) (UniProt P43354). The experiment in a line: ATG_NURR1_TRANS: Attagene TRANS-FACTORIAL HepG2 Assay for human Nuclear Receptor Related Protein 1 (NURR1) (AID 2282985). The settings on record: HepG2 Attagene TRANS reporter, mRNA readout. Summed up:
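HepG2 cells transiently transfected with NURR1-Gal4 chimera and GAL4-UAS reporter units; after 24 hr compound exposure, reporter mRNA quantified by RT-PCR and capillary electrophoresis; gain of signal fitted against DMSO.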

In assay [16] the target is human RAR-related Orphan Receptor gamma (RORg), RORC (gene 6097) (UniProt P51449). In words: ATG_RORg_TRANS: Attagene TRANS-FACTORIAL HepG2 Assay for human RAR-related Orphan Receptor gamma (RORg) (AID 2283011). Summed up:
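HepG2 cells transiently transfected with GAL4-UAS reporter units and chimeric RORg-Gal4 construct; after 24 h chemical exposure, reporter mRNA measured by RT-PCR with fluorescent capillary electrophoresis, gain of signal fitted against DMSO.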

Assay [17] addresses Retinoic acid receptor RXR-alpha (Homo sapiens) (UniProt P19793). In words: ATG_RXRa_TRANS: Attagene TRANS-FACTORIAL HepG2 Assay for human Retinoid X Receptor alpha (RXRa) (AID 2283012). The method, boiled down:
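HepG2 cells transiently transfected with GAL4-UAS reporter units and chimeric RXRa-Gal4 protein, treated 24 h. Reporter mRNA measured by RT-PCR, fluorescent labelling, HpaI digestion and capillary electrophoresis. Induction fitted against DMSO.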

Assay [18] can be described thus: ACEA_ER_AUC_viability: ACEA Biosciences xCELLigence Real-Time Cell Analysis on Estrogen Receptor Agonism for Viability (AID 2283782).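 Also: continuous compound exposure with impedance area under curve over 80 h; hit means loss of impedance signal meaning reduced cell growth or viability.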 Summed up: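 T47D cells preconditioned in phenol red-free RPMI with charcoal-stripped FBS, then dosed with 8-point 1:4 series from 100 uM (up to 0.5% DMSO). Impedance monitored up to ~80 h; area-under-curve loss versus DMSO taken as viability.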

The target of assay [19] is Peroxisome proliferator-activated receptor gamma (Homo sapiens) (UniProt P37231). In words: ATG_PPARg_TRANS: Attagene TRANS-FACTORIAL HepG2 Assay for human Peroxisome Proliferator-activated Receptor-gamma (PPARg) (AID 2283007). Summed up: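 A TRANS-format multiplexed reporter assay measures activity of an exogenous chimeric NR-Gal4 protein in HepG2 cells. After 24 h of chemical exposure, reporter transcripts are amplified, fluorescently labelled and sized by capillary electrophoresis, with gain of signal scored against DMSO.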

Results filed as inconclusive are left out. Activity calls are given as the source filed them. The calls were made as follows, unless noted: active = hit-call score of the fitted dose curve at least 0.9, where 1 is the maximum; inconclusive = response in the unintended direction; inactive = score below 0.9.

By AC50 is commonly meant the midpoint of the concentration-response curve, whichever way the signal moves.

Nuclear receptor subfamily 1 group I member 3 (Homo sapiens), sequence (Q14994 whole entry, looked up, the tested form may be a part): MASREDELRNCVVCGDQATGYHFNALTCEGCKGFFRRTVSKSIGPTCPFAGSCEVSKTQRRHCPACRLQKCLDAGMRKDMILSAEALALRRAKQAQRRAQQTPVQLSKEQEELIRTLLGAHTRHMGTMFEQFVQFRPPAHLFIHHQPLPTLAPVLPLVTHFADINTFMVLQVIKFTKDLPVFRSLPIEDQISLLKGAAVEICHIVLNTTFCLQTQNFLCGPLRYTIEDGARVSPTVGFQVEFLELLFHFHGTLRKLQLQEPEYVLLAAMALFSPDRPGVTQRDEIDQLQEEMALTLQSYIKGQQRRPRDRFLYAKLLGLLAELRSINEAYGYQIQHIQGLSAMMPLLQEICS
Oxysterols receptor LXR-alpha (Homo sapiens), sequence (Q13133 whole entry, looked up, the tested form may be a part): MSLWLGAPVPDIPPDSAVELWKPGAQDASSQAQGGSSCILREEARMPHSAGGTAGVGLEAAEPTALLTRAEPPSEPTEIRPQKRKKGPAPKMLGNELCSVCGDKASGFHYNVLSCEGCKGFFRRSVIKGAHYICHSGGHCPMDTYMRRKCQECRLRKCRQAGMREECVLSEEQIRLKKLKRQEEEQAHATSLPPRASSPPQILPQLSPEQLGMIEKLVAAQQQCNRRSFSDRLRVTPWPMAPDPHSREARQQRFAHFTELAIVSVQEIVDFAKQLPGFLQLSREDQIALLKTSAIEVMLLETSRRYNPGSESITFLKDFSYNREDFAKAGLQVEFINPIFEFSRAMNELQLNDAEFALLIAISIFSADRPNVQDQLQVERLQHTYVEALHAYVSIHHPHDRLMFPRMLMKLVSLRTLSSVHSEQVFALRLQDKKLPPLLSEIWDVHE
human RAR-related Orphan Receptor gamma (RORg), RORC (gene 6097), sequence (P51449 whole entry, looked up, the tested form may be a part): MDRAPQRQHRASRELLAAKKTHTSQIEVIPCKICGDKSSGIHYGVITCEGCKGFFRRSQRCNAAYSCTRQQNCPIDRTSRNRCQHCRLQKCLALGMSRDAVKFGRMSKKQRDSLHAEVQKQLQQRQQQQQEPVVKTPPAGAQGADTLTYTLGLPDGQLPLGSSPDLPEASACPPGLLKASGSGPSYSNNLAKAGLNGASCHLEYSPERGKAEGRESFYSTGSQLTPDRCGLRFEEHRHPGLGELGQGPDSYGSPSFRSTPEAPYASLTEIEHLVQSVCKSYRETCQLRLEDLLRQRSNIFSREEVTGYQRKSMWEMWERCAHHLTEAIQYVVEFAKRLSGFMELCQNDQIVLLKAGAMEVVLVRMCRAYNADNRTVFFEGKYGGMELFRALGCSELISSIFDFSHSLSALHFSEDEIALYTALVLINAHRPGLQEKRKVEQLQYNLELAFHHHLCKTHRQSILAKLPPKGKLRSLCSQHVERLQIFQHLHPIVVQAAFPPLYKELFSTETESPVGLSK
Retinoic acid receptor RXR-alpha (Homo sapiens), sequence (P19793 whole entry, looked up, the tested form may be a part): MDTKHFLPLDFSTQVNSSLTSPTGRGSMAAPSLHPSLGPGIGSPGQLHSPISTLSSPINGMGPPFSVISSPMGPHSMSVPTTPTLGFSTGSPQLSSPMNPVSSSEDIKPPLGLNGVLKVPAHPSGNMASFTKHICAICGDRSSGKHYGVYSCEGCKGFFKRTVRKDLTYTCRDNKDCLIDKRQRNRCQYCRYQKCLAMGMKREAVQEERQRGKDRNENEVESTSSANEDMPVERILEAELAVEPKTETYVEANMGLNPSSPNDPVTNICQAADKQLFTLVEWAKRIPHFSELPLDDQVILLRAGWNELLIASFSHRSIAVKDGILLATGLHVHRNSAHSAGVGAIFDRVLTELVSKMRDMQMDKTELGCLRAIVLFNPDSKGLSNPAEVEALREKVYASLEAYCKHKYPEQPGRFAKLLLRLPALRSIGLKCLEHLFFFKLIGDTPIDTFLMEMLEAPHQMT
human Thyroid Receptor alpha (THRa1), THRA (gene 7067), sequence (P10827 whole entry, looked up, the tested form may be a part): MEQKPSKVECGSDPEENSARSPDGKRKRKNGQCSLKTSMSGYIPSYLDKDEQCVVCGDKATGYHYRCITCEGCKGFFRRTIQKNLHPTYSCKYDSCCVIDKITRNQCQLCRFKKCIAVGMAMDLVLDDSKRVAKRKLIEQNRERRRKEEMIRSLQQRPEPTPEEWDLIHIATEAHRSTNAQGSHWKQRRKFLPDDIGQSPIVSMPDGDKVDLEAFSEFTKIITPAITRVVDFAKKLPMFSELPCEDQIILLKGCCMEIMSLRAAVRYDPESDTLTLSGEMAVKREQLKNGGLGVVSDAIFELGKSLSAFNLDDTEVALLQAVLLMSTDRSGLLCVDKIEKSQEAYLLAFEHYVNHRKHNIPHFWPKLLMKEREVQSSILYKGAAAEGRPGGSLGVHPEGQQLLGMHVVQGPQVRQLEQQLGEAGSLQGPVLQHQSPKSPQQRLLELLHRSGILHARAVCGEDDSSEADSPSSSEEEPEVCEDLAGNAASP
Estrogen-related receptor gamma (Homo sapiens), sequence (P62508 whole entry, looked up, the tested form may be a part): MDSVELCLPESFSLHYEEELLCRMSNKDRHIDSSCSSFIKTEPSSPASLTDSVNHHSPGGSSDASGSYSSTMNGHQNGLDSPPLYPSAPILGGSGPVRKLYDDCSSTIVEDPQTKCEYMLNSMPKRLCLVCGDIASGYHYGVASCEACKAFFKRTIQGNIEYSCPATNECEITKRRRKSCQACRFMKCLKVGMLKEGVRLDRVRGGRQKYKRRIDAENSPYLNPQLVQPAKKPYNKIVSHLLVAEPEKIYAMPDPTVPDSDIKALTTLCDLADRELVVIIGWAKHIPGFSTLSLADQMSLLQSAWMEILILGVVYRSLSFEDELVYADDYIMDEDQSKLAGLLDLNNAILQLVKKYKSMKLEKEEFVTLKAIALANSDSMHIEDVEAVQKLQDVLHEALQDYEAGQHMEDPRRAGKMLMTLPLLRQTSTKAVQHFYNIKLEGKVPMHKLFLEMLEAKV
human RAR-related Orphan Receptor beta (RORb), RORB (gene 6096), sequence (Q92753 whole entry, looked up, the tested form may be a part): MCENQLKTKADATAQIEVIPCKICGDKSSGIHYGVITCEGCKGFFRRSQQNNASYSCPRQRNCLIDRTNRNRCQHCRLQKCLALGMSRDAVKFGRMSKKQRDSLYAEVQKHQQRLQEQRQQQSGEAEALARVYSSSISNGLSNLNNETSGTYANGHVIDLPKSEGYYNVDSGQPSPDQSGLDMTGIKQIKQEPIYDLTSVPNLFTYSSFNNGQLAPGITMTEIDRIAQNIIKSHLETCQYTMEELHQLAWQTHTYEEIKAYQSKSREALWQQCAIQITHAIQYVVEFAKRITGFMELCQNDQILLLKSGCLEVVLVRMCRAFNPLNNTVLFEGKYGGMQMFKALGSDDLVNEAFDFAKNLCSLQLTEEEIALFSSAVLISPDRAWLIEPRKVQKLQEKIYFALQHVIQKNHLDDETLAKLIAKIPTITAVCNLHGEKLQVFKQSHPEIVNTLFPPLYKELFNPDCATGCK
human Peroxisome Proliferator-activated Receptor delta (PPARd), PPARD (gene 5467), sequence (Q03181 whole entry, looked up, the tested form may be a part): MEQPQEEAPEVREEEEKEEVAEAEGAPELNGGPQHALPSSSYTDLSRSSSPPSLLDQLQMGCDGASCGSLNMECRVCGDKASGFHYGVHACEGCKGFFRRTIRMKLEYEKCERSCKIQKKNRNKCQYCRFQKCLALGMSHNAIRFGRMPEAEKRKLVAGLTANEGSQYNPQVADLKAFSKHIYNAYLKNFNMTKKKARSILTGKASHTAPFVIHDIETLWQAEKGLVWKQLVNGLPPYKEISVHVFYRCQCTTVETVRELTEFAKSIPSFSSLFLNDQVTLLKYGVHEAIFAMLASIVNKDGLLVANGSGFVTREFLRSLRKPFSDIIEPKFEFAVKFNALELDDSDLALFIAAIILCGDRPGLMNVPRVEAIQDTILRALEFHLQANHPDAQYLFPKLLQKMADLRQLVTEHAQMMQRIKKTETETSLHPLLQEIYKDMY
Oxysterols receptor LXR-beta (Homo sapiens), sequence (P55055 whole entry, looked up, the tested form may be a part): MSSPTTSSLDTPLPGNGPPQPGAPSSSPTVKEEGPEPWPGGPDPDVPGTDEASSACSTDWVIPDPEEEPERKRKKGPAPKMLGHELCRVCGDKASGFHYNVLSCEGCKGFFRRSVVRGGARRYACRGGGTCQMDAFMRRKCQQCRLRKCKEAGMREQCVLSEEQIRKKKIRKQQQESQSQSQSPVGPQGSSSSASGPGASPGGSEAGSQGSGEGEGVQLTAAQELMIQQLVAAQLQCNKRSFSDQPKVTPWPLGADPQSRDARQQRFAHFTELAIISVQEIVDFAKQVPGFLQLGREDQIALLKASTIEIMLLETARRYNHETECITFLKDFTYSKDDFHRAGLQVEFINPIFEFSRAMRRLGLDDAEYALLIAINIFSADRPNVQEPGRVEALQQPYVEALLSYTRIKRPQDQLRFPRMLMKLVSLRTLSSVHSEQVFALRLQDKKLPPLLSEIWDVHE
Retinoic acid receptor alpha (Homo sapiens), sequence (P10276 whole entry, looked up): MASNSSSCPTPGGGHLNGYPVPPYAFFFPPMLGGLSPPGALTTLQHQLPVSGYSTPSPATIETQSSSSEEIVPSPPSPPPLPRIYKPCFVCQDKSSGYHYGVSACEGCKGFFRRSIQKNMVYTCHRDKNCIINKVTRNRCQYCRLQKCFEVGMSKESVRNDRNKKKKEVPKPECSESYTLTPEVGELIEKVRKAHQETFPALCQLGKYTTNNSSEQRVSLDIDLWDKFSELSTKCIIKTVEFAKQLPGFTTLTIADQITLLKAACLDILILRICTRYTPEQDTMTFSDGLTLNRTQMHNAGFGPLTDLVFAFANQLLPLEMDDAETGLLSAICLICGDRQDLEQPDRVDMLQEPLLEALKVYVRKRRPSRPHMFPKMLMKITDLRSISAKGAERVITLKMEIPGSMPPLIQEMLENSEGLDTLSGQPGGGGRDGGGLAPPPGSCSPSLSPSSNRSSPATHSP

In the case of `CCc1cc(C(N)=S)ccn1`, the molecule was classed as inactive in [1], in assay [2], in assay [3], in [4], in assay [5] and in assay [6].

Consider `CCC(C)C1N=C(C)C(C)S1` (configuration not stated), for which the outcome in assay [1], in assay [7], in assay [8], in assay [2], in assay [9] and in assay [10] was inactive. Also, the outcome in assay [11], in assay [12] and in [4] was inactive.

Take `C/C=C(\C)C(=O)OCC/C=C\CC`: the molecule was classed as inactive in [1], in assay [13], in assay [14], in assay [7], in [2] and in assay [10]. The molecule was called inactive in assay [15], in assay [16], in assay [17] and in assay [18].

In the case of `CC(=O)CCc1ccccc1`, the outcome in assay [1], in [14], in [7], in [9], in assay [3] and in assay [16] was inactive. In addition, the result in assay [4] was inactive.

As to `CCCCCCCC#N`, the call in [1], in [14], in assay [7], in assay [2], in assay [15] and in [17] was inactive. The outcome in assay [12] and in assay [18] was inactive.

For the molecule `NC(=O)c1ccc(N)cc1`, the call in assay [1], in assay [13], in [7], in [8], in assay [2] and in assay [9] was inactive. Moreover, the outcome in [15], in assay [16] and in [4] was inactive.

`O=C1NC(=O)C2CC=CCC12` (configuration not stated): the outcome in [1], in assay [11], in assay [4] and in assay [18] was inactive.

For `c1ccc(CNc2ncnc3nc[nH]c23)cc1`, the molecule was called inactive in assay [1], in assay [14], in assay [2], in [9], in [12] and in assay [4]. Moreover, the outcome in assay [18], in [5] and in [6] was inactive.

Consider `O=C(O)c1nc(Cl)c(Cl)c(Cl)c1Cl`, for which the molecule was classed as inactive in assay [1], in assay [7], in [8], in [2], in assay [9] and in assay [15]. Moreover, the outcome in assay [11] and in assay [12] was inactive.

Turning to `CCCCCCCCCCCCCCCCCC[N+](C)(C)C`, the AC50 in assay [1] was 42.5 µM (active); in [7], 15.4 µM (active); in assay [8], 25 µM (active); in assay [19], 32.7 µM (active); in assay [4], 65.7 µM (active). Besides, the molecule was called inactive in [13], in assay [2], in [9], in [15] and in assay [11].

On to `O=C(OCc1ccccc1)c1ccccc1`, for which the result in assay [1], in assay [14], in assay [7], in assay [2], in assay [10] and in [15] was inactive. Also, the molecule was classed as inactive in assay [19], in assay [12], in assay [5] and in assay [6]. Further, the AC50 in assay [18] is 76.8 µM (active).

As to `C=CCOC(=O)C(=C)C`, the outcome in assay [1], in assay [7], in assay [8], in assay [11], in [3] and in [4] was inactive. The molecule was called inactive in [18].

Consider `O=C1CCCCCCCCCCCCCC1`, for which the outcome in [1], in [2], in assay [11], in assay [4] and in [18] was inactive. Moreover, the AC50 in [15] was 25.7 µM (active).

Regarding `COC(=O)/C=C\C(=O)OC`, the call in [1], in [8], in assay [2], in assay [15], in [11] and in assay [12] was inactive. Further, the AC50 in assay [18] was 76.9 µM (active).

Turning to `CCC(=O)OCc1ccc(OC)cc1`, the molecule was called inactive in assay [1], in assay [13], in assay [14], in assay [7], in assay [2] and in assay [15]. Moreover, the molecule was classed as inactive in assay [11], in assay [16], in assay [17] and in assay [4]. The AC50 in assay [18] was 39.9 µM (active).

Values taken from PubChem BioAssay (EPA / NIEHS).
